Potency and affinity values are given separately. Values without a mark were called inactive.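 Rule for the calls: active = cell killing with a fitted half-effect concentration at or below twice the top valid dose; inconclusive = flat curve with 30 to 70 percent drop, or poor fit; inactive = the rest.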
experiment: HEK293T cell cytotoxicity, dose response, cytotoxicity control, ATP luminescence, cherry-pick, set 6 (AID 1053126); settings: HEK293T viability, CellTiter-Glo ATP luminescence, 72 h; series mostly up to 26 µM; activity change, negative = cytotoxicity: at the top concentration;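 note: 0% = neutral control wells and -100% = mitoxantrone 10 µM positive control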

| SMILES | activity change, negative = cytotoxicity |
| --- | --- |
| CC(C)N1CCc2c(sc(NC(=O)Cc3ccccc3)c2C#N)C1 | 49.6% |
| COc1ccc(C2CC(c3cccs3)=NN2c2nc(C)c(C(C)=O)s2)cc1OC (stereo not drawn) | 82.2% |
| CCCCCCc1cc2cc(S(=O)(=O)c3ccc(F)cc3)c(=O)oc2cc1O | 48.1% [at 12 µM] |
| CN1CCc2c(sc(NC(=O)Cc3ccccc3)c2C#N)C1 | -7.9% |
| O=c1oc2c(CN3CCN(CCO)CC3)c(O)ccc2cc1-c1ccccn1 | -3.28% |
| COc1ccccc1N1CCN(C2CCC(C)CC2)CC1 (stereo not drawn) | -4.57% |
| CCC(C)n1c(=N)c(C#N)cc2c(=O)n3cccc(C)c3nc21 (stereo not drawn) | -16.5% |
| CSc1ccc(Cn2c(C)c(C(=O)NCCC#N)sc2=O)cc1 | -0.568% |
| CCCCn1nc(NC(=O)c2cccs2)c2cc3cc(OC)ccc3nc21 | -8% [at 12 µM] |
| COCCN1C=C(C(=O)OC)C(c2ccc(Cl)cc2)C(C(=O)OC)=C1 | -13.6% |
| CCn1c(=N)c(S(=O)(=O)c2ccccc2)cc2c(=O)n3ccccc3nc21 | -10.1% |
| CC(C)CCN1C(=O)c2cccc3c(N)ccc(c23)C1=O | -10.8% |
| O=C(O)c1ccc(N2N=C(c3ccccc3)CC2c2ccccc2)cc1 (stereo not drawn) | -11.6% |
| CCOc1ccc(-n2c(SCC(=O)Nc3nccs3)nnc2-c2ccoc2C)cc1 | 0.85% |
| O=C1c2ccccc2S(=O)(=O)c2cc(N3CCC(C(=O)N4CCCCC4)CC3)ccc21 | -19.3% |
| CCC(=O)NCCCNc1nc2c(C)cccc2cc1C#N | -2.83% |
| Cc1nc(CCNC(=O)Cc2ccc(Cl)cc2)cs1 | -7.6% |
| O=[N+]([O-])c1cccc(Nc2c3ccccc3nc3ccccc23)c1 | -22% |
| CCN(c1ccccc1)S(=O)(=O)c1ccc(OC)c(NC(=O)CN(C)C)c1 | -19% |

| SMILES | activity change, negative = cytotoxicity |
| --- | --- |
| Cc1cc(=O)oc2cc(OC(=O)c3cncc(Br)c3)ccc12 | -11.8% |
| O=C(NNc1c2ccccc2nc2ccccc12)c1ccc(O)cc1 | -17.1% |
| CCOc1ccc(NC(=O)CN(C)C(=O)CCCNC(=O)c2ccc(Cl)cc2)cc1OCC | -10.1% |
| Cc1ccc2nc3c(cc(S(=O)(=O)c4ccccc4)c(=N)n3Cc3ccco3)c(=O)n2c1 | -15.9% |
| Cc1cccn2c(=O)c3cc(C(=O)NCCN4CCOCC4)c(=N)n(CCc4ccccc4)c3nc12 | -20.7% |
| Cc1cc(C)nc(SCC(=O)Nc2ccc(S(=O)(=O)Nc3onc(C)c3C)cc2)n1 | -1.79% |
| CCCCN1C=C(C(=O)OC)C(c2ccccc2Cl)C(C(=O)OC)=C1 | -13.7% |
| Cc1cc(CNC(=O)c2ccc3c(c2)OCO3)c2ccccc2n1 | -7.76% |
| COc1ccccc1C1C2=C(CC(C)(C)CC2=O)N(CC(=O)O)C2=C1C(=O)CC(C)(C)C2 | 24.7% |
| O=C(O)c1cccc(NC(=O)c2cn(-c3ccccc3)nc2-c2cccc(Br)c2)c1 | -12.8% |
| CCOc1ccc(S(=O)(=O)Nc2ccc(C(=O)N(CC)CC(=O)NCc3cccs3)cc2)cc1 | -3.98% |
| C/C(=N\NC(=O)CC#N)c1cc2ccc(O)cc2oc1=O | 12.9% |
| CCN(CC)Cc1c(O)c(Cl)cc2c(C)cc(=O)oc12 | -0.263% |
| O=C(O)c1cccc(Nc2nc(-c3cc4ccccc4oc3=O)cs2)c1 | -14.3% |
| Clc1cccc(CN2CCN(Cc3nc(CCc4ccccc4)no3)CC2)c1 | -15.3% |
| CCCCCCc1cc2cc(S(=O)(=O)c3ccc(C)cc3)c(=O)oc2cc1O | 59.9% |
| CN1CCN(c2nc3ccccn3c(=O)c2/C=C(\C#N)S(=O)(=O)c2ccccc2)CC1 | 2.02% |
| CN1CCc2c(sc(NC(=O)C3CCCCC3)c2C(N)=O)C1 | -9.23% |
| O=C(CCc1c[nH]c2ccccc12)OCC(=O)c1ccccc1 | -12.4% |
